Reference: PMC7826789 (International Journal of Molecular Sciences, 2021)

How the values were obtained:
Conditions in all cases: Compound Concentration (nM):1000
AAK1 = test system: AAK1
[1] = test system: ABL1(E255K)-phosphorylated
[2] = test system: ABL1(F317I)-nonphosphorylated
[3] = test system: ABL1(F317I)-phosphorylated
[4] = test system: ABL1(F317L)-nonphosphorylated
[5] = test system: ABL1(F317L)-phosphorylated
[6] = test system: ABL1(H396P)-nonphosphorylated
[7] = test system: ABL1(H396P)-phosphorylated
[8] = test system: ABL1(M351T)-phosphorylated
[9] = test system: ABL1(Q252H)-nonphosphorylated
[10] = test system: ABL1(Q252H)-phosphorylated
[11] = test system: ABL1(T315I)-nonphosphorylated
[12] = test system: ABL1(T315I)-phosphorylated
[13] = test system: ABL1(Y253F)-phosphorylated
ABL1-nonphosphorylated = test system: ABL1-nonphosphorylated
ABL1-phosphorylated = test system: ABL1-phosphorylated
ABL2 = test system: ABL2
ACVR1B = test system: ACVR1B
ACVR1 = test system: ACVR1
ACVR2A = test system: ACVR2A
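Note: KINOMEscan scanMAX binding as percent activity remaining versus control; lower means stronger binding.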

| Structure (SMILES) | Percent Control (AAK1) | Percent Control [1] | Percent Control [2] | Percent Control [3] | Percent Control [4] | Percent Control [5] | Percent Control [6] | Percent Control [7] | Percent Control [8] | Percent Control [9] | Percent Control [10] | Percent Control [11] | Percent Control [12] | Percent Control [13] | Percent Control (ABL1-nonphosphorylated) | Percent Control (ABL1-phosphorylated) | Percent Control (ABL2) | Percent Control (ACVR1B) | Percent Control (ACVR1) | Percent Control (ACVR2A) |
| --- | --- | --- | --- | --- | --- | --- | --- | --- | --- | --- | --- | --- | --- | --- | --- | --- | --- | --- | --- | --- |
| COc1ccc2cc(-c3c(-c4ccncc4)nc(-c4ccc(S(C)(=O)=O)cc4C)n3C)ccc2c1 [SB-633825] | 83% | 80% | 100% | 65% | 83% | 74% | 58% | 78% | 81% | 63% | 83% | 53% | 54% | 86% | 66% | 75% | 62% | 19% | 60% | 100% |
| COc1cccc(-c2c[nH]c3c(N/N=C/c4ccncc4)ncnc23)c1 [GW814408X] | 69% | 0.7% | 100% | 66% | 61% | 19% | 0% | 0.2% | 0.3% | 0% | 1.1% | 50% | 48% | 0.5% | 1.2% | 0.3% | 11% | 42% | 17% | 75% |
| COc1ccc(COc2ccc(Cc3cnc(N)nc3N)cc2OC)cc1 [GW632580X] | 94% | 75% | 99% | 95% | 100% | 93% | 88% | 86% | 85% | 88% | 92% | 100% | 87% | 84% | 90% | 76% | 91% | 100% | 74% | 95% |
| Cl.O=C(Nc1ccc(Oc2ccc3[nH]c(NC(=O)c4ccco4)nc3c2)cc1)Nc1cc(C(F)(F)F)ccc1F [GW683134A] | 100% | 39% | 20% | 53% | 6.8% | 54% | 0.7% | 20% | 22% | 5.5% | 58% | 6.2% | 9.2% | 17% | 7.9% | 21% | 3.2% | 82% | 100% | 100% |
| COc1ccc2[nH]c3c4[nH]c5ccc(OC)cc5c4c4c(c3c2c1)C(=O)NC4=O [GW296115X] | 53% | 64% | 87% | 73% | 84% | 75% | 34% | 65% | 68% | 28% | 36% | 44% | 94% | 53% | 58% | 57% | 82% | 100% | 77% | 58% |
| COC(=O)Nc1nc2ccc(Oc3ccc(NC(=O)Nc4cc(C(F)(F)F)ccc4F)cc3)cc2s1.Cl [GW693917A] | 100% | 28% | 4.5% | 36% | 3.6% | 14% | 0% | 15% | 12% | 0% | 32% | 5.1% | 6.7% | 15% | 3.1% | 13% | 2.6% | 100% | 89% | 100% |
| CCS(=O)(=O)c1ccc(OC)c(Nc2ncc(-c3cccc(OC)c3)o2)c1 [GW580509X] | 100% | 5% | 90% | 40% | 45% | 6.2% | 1.4% | 7.9% | 6.5% | 6.8% | 3.2% | 100% | 97% | 8% | 16% | 9.4% | 26% | 100% | 27% | 100% |
| NS(=O)(=O)c1ccc(N/N=C2\C(=O)Nc3ccc(-c4cnco4)cc32)cc1 [GW276655] | 14% | 63% | 69% | 59% | 75% | 74% | 58% | 83% | 92% | 85% | 70% | 67% | 70% | 69% | 84% | 74% | 98% | 100% | 66% | 90% |
| CC(C)COC(=O)c1ccc2c(c1)/C(=C/Nc1ccc(S(N)(=O)=O)cc1)C(=O)N2 [GW416981X] | 26% | 100% | 100% | 83% | 100% | 100% | 75% | 100% | 100% | 95% | 100% | 100% | 73% | 100% | 100% | 100% | 100% | 100% | 100% | 100% |
| Cl.O=C(O[C@H]1CN[C@H](C#Cc2cc3ncnc(Nc4ccc5c(cnn5Cc5ccccc5)c4)c3s2)C1)N1CCOCC1 [GSK200398A] | 87% | 88% | 89% | 85% | 100% | 52% | 80% | 90% | 100% | 84% | 80% | 100% | 100% | 78% | 84% | 76% | 100% | 100% | 100% | 100% |
| NS(=O)(=O)c1ccc(N/N=C2\C(=O)Nc3ccc(C(=O)NCCc4c[nH]cn4)cc32)cc1 [GW300660X] | 100% | 100% | 100% | 77% | 98% | 100% | 93% | 100% | 100% | 99% | 100% | 100% | 86% | 100% | 100% | 91% | 100% | 100% | 100% | 100% |
| CN1CCN(C(=O)c2ccc(NC(=O)Nc3ccc(N(C)c4ccnc(Nc5ccc(CS(C)(=O)=O)cc5)n4)cc3)cc2)CC1.Cl [GW830263A] | 19% | 38% | 96% | 69% | 51% | 34% | 1.4% | 32% | 20% | 6.1% | 30% | 0% | 21% | 20% | 9% | 30% | 44% | 77% | 28% | 78% |
| Nc1ncnc2occ(-c3ccc(NC(=O)Nc4cc(C(F)(F)F)ccc4F)cc3)c12 [GW770249X] | 96% | 78% | 67% | 61% | 7.8% | 54% | 2.9% | 72% | 45% | 0% | 92% | 0% | 9.1% | 72% | 0.7% | 56% | 41% | 100% | 100% | 100% |
| CCc1ccc(Oc2nccc(-c3c(-c4ccc(F)cc4)ncn3C3CCNCC3)n2)cc1 [SB-242719] | 100% | 63% | 87% | 80% | 100% | 98% | 77% | 67% | 98% | 68% | 79% | 93% | 100% | 71% | 74% | 62% | 100% | 83% | 78% | 100% |
| C[C@@H](Oc1cc(-n2cnc3ccc(OC4CCN(C)CC4)cc32)sc1C(N)=O)c1ccccc1Cl [GSK579289A] | 62% | 44% | 52% | 87% | 100% | 78% | 43% | 56% | 80% | 46% | 67% | 61% | 75% | 60% | 60% | 48% | 83% | 81% | 85% | 57% |
| COc1ccc2c(-c3ccnc(Nc4cccc(OC(F)(F)F)c4)n3)cnn2n1 [GW810372X] | 69% | 100% | 100% | 100% | 100% | 100% | 87% | 100% | 97% | 98% | 100% | 100% | 98% | 100% | 100% | 100% | 100% | 100% | 93% | 100% |
| COc1cc(/C=N/Nc2ncnc3[nH]ncc23)ccc1O [GW578748X] | 34% | 0.8% | 100% | 37% | 56% | 23% | 0% | 1.3% | 0% | 0% | 1.6% | 79% | 24% | 1.1% | 3.1% | 1.2% | 68% | 100% | 83% | 50% |
| CC1=C(C(=O)Nc2ccc3[nH]ncc3c2)C(c2ccc(Cl)c(Cl)c2)CC(=O)N1 (stereo not shown) [GSK299115A] | 73% | 96% | 100% | 72% | 75% | 74% | 79% | 95% | 87% | 75% | 100% | 83% | 90% | 97% | 74% | 94% | 83% | 100% | 95% | 80% |
| Cl.O=S1CCN(Cc2ccc(-c3ccc4ncnc(Nc5ccc(OCc6ccccc6)c(F)c5)c4c3)o2)CC1 [GW576924A] | 100% | 100% | 100% | 96% | 100% | 70% | 99% | 100% | 100% | 100% | 100% | 100% | 100% | 100% | 100% | 89% | 100% | 100% | 100% | 100% |
| COc1cc(C)c(N(C)C(=O)CN(C)C)cc1Nc1nc(Nc2cccc(F)c2C(N)=O)c2cc[nH]c2n1 [GSK2219385] | 94% | 95% | 55% | 97% | 100% | 56% | 51% | 99% | 100% | 62% | 95% | 65% | 100% | 100% | 69% | 87% | 100% | 100% | 96% | 100% |
